Data published in the supplement of paper PMC7726561.
Over roughly 1,100 sequences, “thermal melting temperature (Tm) of peptide-HLA complex” has its median near 58; the lowest 2% begin near 42. The sample as a whole holds a higher share of the lowest values than the screen did.

Target: HLA-A*02:01
Assay: thermal melting temperature (Tm) of peptide-HLA complex; higher = more thermostable pHLA complex
Conditions: C1R-A*02:01
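Further: lysates heated 10 min at 37–73 °C, complexes pulled down with pan-HLA I antibody, peptide signal by DIA-MS relative to 37 °C, Tm where half the complex is unfolded.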

Q: Which thermal melting temperature does the source give for FLEPVNPRL here?
A: The thermal melting temperature was 55.3 °C.

Q: For SLDTQPKKV, which thermal melting temperature is on record?
A: The thermal melting temperature was 40.4 °C.

Q: For YLPDIIKDQKA, which thermal melting temperature is on record?
A: The thermal melting temperature was 55.4 °C.

Q: Which thermal melting temperature does the source give for SLDAKEIYL here?
A: The thermal melting temperature was 50.5 °C.

Q: How did the thermal melting temperature turn out when RLDEAFDFV was run?
A: Its thermal melting temperature is 57 °C.

Q: Which thermal melting temperature does the source give for FMFDEKLVTV here?
A: Its thermal melting temperature is 58.5 °C.

Q: YPSEFATYL was tested. Which thermal melting temperature did it give?
A: Its thermal melting temperature is 56.5 °C.

Q: How did the thermal melting temperature turn out when MLDDRAYLV was run?
A: Its thermal melting temperature is 61.5 °C.

Q: KLMDPGSLPPL was tested. Which thermal melting temperature did it give?
A: Its thermal melting temperature is 57.3 °C.

Q: Which thermal melting temperature does the source give for ALMPVLNQV here?
A: Its thermal melting temperature is 58.7 °C.

Q: LLPSEGIVHL was tested. Which thermal melting temperature did it give?
A: Its thermal melting temperature is 41.3 °C.

Q: How did the thermal melting temperature turn out when QLLPSIPQL was run?
A: The thermal melting temperature was 53.7 °C.

Q: How did the thermal melting temperature turn out when MTDPIRILV was run?
A: Its thermal melting temperature is 41.9 °C.

Q: For VLADALKSI, which thermal melting temperature is on record?
A: Its thermal melting temperature is 58.9 °C.

Q: For FILANEHNV, which thermal melting temperature is on record?
A: Its thermal melting temperature is 40.8 °C.

Q: For KLQDQIFNL, which thermal melting temperature is on record?
A: Its thermal melting temperature is 56 °C.

Q: For ALANGVSRI, which thermal melting temperature is on record?
A: Its thermal melting temperature is 55.8 °C.

Q: Which thermal melting temperature does the source give for FMQHDVQEL here?
A: Its thermal melting temperature is 41.6 °C.

Q: Which thermal melting temperature does the source give for VLGPKIEAV here?
A: The thermal melting temperature was 55.5 °C.

Q: Which thermal melting temperature does the source give for TLFPGKVHSL here?
A: Its thermal melting temperature is 55.8 °C.

Q: How did the thermal melting temperature turn out when ALGPGVPHI was run?
A: The thermal melting temperature was 58 °C.

Q: For KLNATNIEL, which thermal melting temperature is on record?
A: Its thermal melting temperature is 51.5 °C.

Q: Which thermal melting temperature does the source give for RQIEYYFSV here?
A: The thermal melting temperature was 61.3 °C.

Q: Which thermal melting temperature does the source give for IIMLEALERV here?
A: Its thermal melting temperature is 46.6 °C.

Q: With TTLEQPPSV as the sequence, how does the thermal melting temperature read?
A: The thermal melting temperature was 50.3 °C.

Q: For KLMNVDPDSV, which thermal melting temperature is on record?
A: Its thermal melting temperature is 53.8 °C.

Q: How did the thermal melting temperature turn out when VVWGTVIRV was run?
A: The thermal melting temperature was 58.5 °C.

Q: How did the thermal melting temperature turn out when ALSKEGIVAL was run?
A: The thermal melting temperature was 59.5 °C.

Q: With SLAGGLDDMKA as the sequence, how does the thermal melting temperature read?
A: The thermal melting temperature was 45.1 °C.

Q: How did the thermal melting temperature turn out when ALLKDSIVQL was run?
A: Its thermal melting temperature is 40.9 °C.

Q: For VLLESEQFL, which thermal melting temperature is on record?
A: The thermal melting temperature was 56.7 °C.

Q: For ALDRDNFEL, which thermal melting temperature is on record?
A: The thermal melting temperature was 47.8 °C.

Q: With TLDEYTTRV as the sequence, how does the thermal melting temperature read?
A: The thermal melting temperature was 52.2 °C.

Q: How did the thermal melting temperature turn out when RLGGIPVGV was run?
A: The thermal melting temperature was 55.9 °C.

Q: For SLLQTLYKV, which thermal melting temperature is on record?
A: The thermal melting temperature was 63.6 °C.

Q: Which thermal melting temperature does the source give for SLDPHAQVAV here?
A: Its thermal melting temperature is 48.9 °C.
